Compound activity from PubChem BioAssay.
Only some compounds are listed: those with a hit (about 1.6% of all), similar ones and a draw of the others.
KCNQ2 block = rat KCNQ2 potassium channel inhibitors, primary screen, cell-based, CHO-K1, FluxOR thallium flux, B-score | 20 min; active compounds read low | B-score at 10 µM | actives 1.1% (n = 310,000) | AID 2156, 2009;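 active means fluorescence ratio B-score at most minus 3 library SDs, with starting brightness B-score within 2 library SDs, cut at about -5.5 in these data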
KCNQ2 pot = potentiators of rat KCNQ2 potassium channel | Potassium voltage-gated channel subfamily KQT member 2 (Rattus norvegicus), O88943 | CHO-K1 KCNQ2, FluxOR thallium flux fluorescence; active compounds read high | B-score at 10 µM | actives 0.54% (n = 310,000) | AID 2239, 2010;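 active means fluorescence ratio B-score at least 3 SD of library B-scores, with initial fluorescence B-score within 3 of them, cut at about 5.3 in these data; same plate scores as AID 2156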;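 further: B-score of peak minus minimum over baseline fluorescence ratio after K+ and Tl+ stimulus; positive B-score means potentiation of KCNQ2 with more thallium influx and brighter signal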
* hit, by the source's call.

How did CC(=O)c1ccc(Nc2cc(C)nc3c(C)cccc23)cc1 do in these assays?
KCNQ2 block: inactive

What do the screens show for `COc1ccc(/C(C)=N/Nc2cccc(C(=O)O)c2)cc1OC`?
KCNQ2 block: inactive

Results for O=C(NCCCN1CCOCC1)c1ccccc1N1C(=O)[C@@H]2Cc3c([nH]c4ccccc34)C(c3ccc(F)cc3)N2C1=O (some centres not stated) ?
KCNQ2 block: -7.07*; KCNQ2 pot: -7.07

What do the screens show for `CC(C)(c1ccccc1)c1ccc(OCC(O)CNC2CCN(Cc3ccccc3)CC2)cc1` (configuration not stated)?
KCNQ2 block: -8.26*; KCNQ2 pot: -8.26

Results for CCCCCCC(=O)N/N=C/c1ccco1 ?
KCNQ2 block: inactive; KCNQ2 pot: 9.98*

What do the screens show for `COc1ccc(CCNC(=O)CSc2nc(-c3ccco3)cc(C(F)(F)F)n2)cc1OC`?
KCNQ2 block: inactive; KCNQ2 pot: 0.16

What do the screens show for `Cc1cc(C)c(OCC(=O)Nc2ccccc2N2CCCCC2)c(C)c1`?
KCNQ2 block: -5.56*; KCNQ2 pot: -5.56

How did C=CCn1c(=O)c(C(=O)NCc2ccc(Cl)cc2)c(O)c2ccccc21 do in these assays?
KCNQ2 block: -5.98*; KCNQ2 pot: -5.98

Results for COC(=O)[C@H](C)NC(=O)NC1CCCc2ccccc21 (some centres not stated) ?
KCNQ2 block: -6.47*; KCNQ2 pot: -6.47

How did CC(Sc1n[nH]c(N)n1)C(=O)Nc1cccc(S(=O)(=O)N2CCOCC2)c1 (configuration not stated) do in these assays?
KCNQ2 block: inactive; KCNQ2 pot: 0.76

How did O=C(C1CCOCC1)N1CCCC(N2CCN(c3cccc(C(F)(F)F)c3)CC2)C1 (configuration not stated) do in these assays?
KCNQ2 block: inactive

How did O=C1CCC(=O)N1c1ccc(NC2CCN(Cc3ccccc3)CC2)c([N+](=O)[O-])c1 do in these assays?
KCNQ2 block: inactive

Results for O=C(COc1ccccc1)NCc1ccccc1 ?
KCNQ2 block: inactive; KCNQ2 pot: 0.27

How did CCOc1cc(CNCCSc2nnnn2C)cc(Br)c1OCc1ccccc1 do in these assays?
KCNQ2 block: inactive

What do the screens show for `COc1cc(C)nc(N(Cc2ccccc2)S(=O)(=O)c2ccccc2)n1`?
KCNQ2 block: inactive

What do the screens show for `O=C(c1ccc(F)cc1)N1CCC(C(=O)N2CCN(S(=O)(=O)c3cccc([N+](=O)[O-])c3)CC2)CC1`?
KCNQ2 block: inactive

How did COc1cc(CNC(=O)c2cc3ccccc3oc2=O)cc(OC)c1OC do in these assays?
KCNQ2 block: inactive; KCNQ2 pot: 0.73

How did CC1(C)OC(=O)N(c2ccccc2)C12C=Cc1cc(Br)ccc1O2 (configuration not stated) do in these assays?
KCNQ2 block: inactive

What do the screens show for `CCOC(=O)N1CCN(C2CCCN(C(=O)c3ccccc3N(C)C)C2)CC1` (configuration not stated)?
KCNQ2 block: inactive; KCNQ2 pot: 1.56

How did Cc1ccc(CN(C)C(=O)C2CCC(=O)N(CC3CCCCC3)C2)o1 (configuration not stated) do in these assays?
KCNQ2 block: inactive

What do the screens show for `Cc1cccc(OCC(=O)NCCNC(=O)c2ccccn2)c1`?
KCNQ2 block: inactive; KCNQ2 pot: 0.02

What do the screens show for `CCOc1cc2c(cc1OC)C(NC(=O)c1ccco1)CC2=O` (configuration not stated)?
KCNQ2 block: inactive

Results for COc1ccc2nc(N3C(=O)/C(=C/c4ccccc4)NC3=S)sc2c1 ?
KCNQ2 block: inactive; KCNQ2 pot: 22.7*

How did CN(CC(=O)Nc1c(Cl)cccc1Cl)C(=O)c1cc(-c2cccs2)nn1-c1ccccc1 do in these assays?
KCNQ2 block: inactive

How did CC(C)(c1ccccc1)c1ccc(OCCn2cnc3ccccc3c2=O)cc1 do in these assays?
KCNQ2 block: -7.41*; KCNQ2 pot: -7.41

Results for O=C(c1ccc(S(=O)(=O)Nc2cccc(C(F)(F)F)c2)cc1)N1CCC1 ?
KCNQ2 block: inactive; KCNQ2 pot: 0.45

How did Cc1nc2c(C(=O)NCCc3ccccc3Cl)c[nH]n2c(=O)c1Cl do in these assays?
KCNQ2 block: inactive; KCNQ2 pot: 7.22*

What do the screens show for `CC(NC(=O)COc1ccccc1F)C1CC2CCC1C2` (configuration not stated)?
KCNQ2 block: -5.98*; KCNQ2 pot: -5.98

Results for O=C(NC(=S)Nc1nc(-c2ccccc2)cs1)c1cccs1 ?
KCNQ2 block: inactive; KCNQ2 pot: 7.9*

How did N/C(=N\OC(=O)CCC1CCCC1)c1cccc([N+](=O)[O-])c1 do in these assays?
KCNQ2 block: inactive; KCNQ2 pot: 5.82*

How did C=C(C)c1cccc(C(C)(C)NC(=O)Nc2nnc(C(C)C)s2)c1 do in these assays?
KCNQ2 block: -7.84*; KCNQ2 pot: -7.84

Results for CSC1=C(C#N)C(CC(C)C)C2=C(CCCC2=O)N1 (configuration not stated) ?
KCNQ2 block: inactive; KCNQ2 pot: 1.44

What do the screens show for `COc1ccccc1CNC(=O)c1csc2c1CCCC2`?
KCNQ2 block: -6.46*; KCNQ2 pot: -6.46

Results for CC1CCN(S(=O)(=O)c2cc3c4c(c2)C(C)C(=O)N4CCC3)CC1 (configuration not stated) ?
KCNQ2 block: inactive

Results for Cc1ccc(NC(=O)CSCC(=O)Nc2ccccc2C(=O)N2CCCCC2)cc1 ?
KCNQ2 block: inactive; KCNQ2 pot: 0.38

How did O=C(NNC(=O)c1ccc(S(=O)(=O)N2CCOCC2)cc1)c1ccccc1 do in these assays?
KCNQ2 block: inactive; KCNQ2 pot: 3.34

How did COc1ccc(S(=O)(=O)N2CCCCCC2)cc1NC(=O)c1c2c(nc3ccccc13)CCN(Cc1ccccc1)C2 do in these assays?
KCNQ2 block: inactive

What do the screens show for `O=C(NC1CCCCCCC1)c1cc(-c2ccccn2)nc2ccccc12`?
KCNQ2 block: inactive

How did Cc1nc(N2CCN(C(=O)c3ccco3)CC2)nc2c1C(=O)CCC2 do in these assays?
KCNQ2 block: inactive; KCNQ2 pot: 1.91

Results for COC(=O)[C@H](Cc1ccccc1)NC(=O)c1cc(COc2c(F)cccc2F)on1 ?
KCNQ2 block: inactive; KCNQ2 pot: 1.93

Results for CS(=O)(=O)c1ccccc1C(=O)N(CCc1ccccc1)Cc1ccccc1 ?
KCNQ2 block: -5.6*; KCNQ2 pot: -5.6

How did CC(Oc1ccc(Br)cc1)c1nc2c3ccccc3nc(=S)n2[nH]1 (configuration not stated) do in these assays?
KCNQ2 block: inactive; KCNQ2 pot: 5.42*

How did CSc1nnc([C@@H]2CCCN2C(=O)OC(C)(C)C)o1 do in these assays?
KCNQ2 block: inactive

How did COc1cc(OC)cc(-c2nnc(Nc3nc4c(F)cccc4s3)o2)c1 do in these assays?
KCNQ2 block: inactive; KCNQ2 pot: 3.3

How did CC(Nc1ccc(Cl)cc1)C(=O)NN (configuration not stated) do in these assays?
KCNQ2 block: inactive

Results for CCCCN(C(=O)COC(=O)COc1c(C)cc(C)cc1C)c1c(N)n(CCC)c(=O)[nH]c1=O ?
KCNQ2 block: inactive; KCNQ2 pot: 1.43
